# PLK1 kinase inh: human PLK1 kinase inhibitors, primary screen, biochemical, TR-FRET. 97,000 compounds, 0.53% hits. recombinant PLK1 kinase, TR-FRET peptide phosphorylation. Serine/threonine-protein kinase PLK1 (Homo sapiens), P53350. inhibition, % at 10 µM;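 active = inhibition of 50% or more in the single-concentration screen; inactive = inhibition below 50%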;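 also: 0% = DMSO max control and 100% = H-89 dihydrochloride min control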
# Target sequence (P53350 whole entry, looked up): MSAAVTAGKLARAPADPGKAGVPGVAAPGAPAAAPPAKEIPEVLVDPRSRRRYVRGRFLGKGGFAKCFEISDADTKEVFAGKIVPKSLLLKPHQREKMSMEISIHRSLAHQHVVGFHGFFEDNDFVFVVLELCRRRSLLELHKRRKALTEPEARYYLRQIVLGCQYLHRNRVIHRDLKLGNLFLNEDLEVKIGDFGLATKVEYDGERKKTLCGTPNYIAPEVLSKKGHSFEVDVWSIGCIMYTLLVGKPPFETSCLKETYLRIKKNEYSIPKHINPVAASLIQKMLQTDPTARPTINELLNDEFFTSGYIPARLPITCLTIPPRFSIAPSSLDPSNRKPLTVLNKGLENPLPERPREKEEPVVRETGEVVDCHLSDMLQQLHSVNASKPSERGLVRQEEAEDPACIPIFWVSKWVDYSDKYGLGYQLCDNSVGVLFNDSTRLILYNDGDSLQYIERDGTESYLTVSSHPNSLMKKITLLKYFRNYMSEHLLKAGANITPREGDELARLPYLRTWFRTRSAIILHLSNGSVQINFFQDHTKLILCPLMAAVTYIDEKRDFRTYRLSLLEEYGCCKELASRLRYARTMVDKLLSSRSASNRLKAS
# IL1B NFkB inh: inhibitors of IL-1B driven NFkB p65 nuclear import, primary screen, imaging, HUVEC, IL-1B stimulus, high-content imaging; HUVEC IL-1B NFkB p65 nuclear translocation imaging; inhibition, % at 2 µM; 94,000 compounds, 0.43% hits; AID 796, 2007;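 active = inhibition above about 30% together with a positive call from visual inspection of the well image, limit read from the data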;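 also: nuclear over cytoplasmic p65 intensity ratio measured by imaging; 0% = IL-1B stimulated DMSO wells and 100% = unstimulated DMSO wells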
# PLK1 PBD inh: Plk1 polo box domain binding inhibitors, primary screen, biochemical, fluorescence polarization. AID 693, 2007. inhibition, %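 (tested at about 20 µM)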. Plk1 PBD phosphopeptide binding. Serine/threonine-protein kinase PLK1 (Homo sapiens), P53350. 97,000 compounds, 0.13% hits; in the data active = inhibition above about 34%, passing the limit was not always enough
# NFkB transloc pot: enhancers of NFkB p65 translocation in HUVEC – imaging, IL-1B stimulus, high-content imaging, primary screen. HUVEC IL-1B NFkB p65 nuclear translocation imaging. activation, % at 2 µM. 94,000 compounds, 0.3% hits;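 active = activation above 40%, about the mean plus 3 SD, also judged a hit on visual image review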;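 also: percent activation is computed from the nuclear over cytoplasmic p65 intensity ratio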
# IL1B cytotox: cytotoxicity in IL-1B stimulated HUVEC, primary screen, cytotoxicity control for IL-1B NFkB translocation project, imaging, Hoechst nuclear count, IL-1B stimulus. cell count reduction, % at 2 µM. HUVEC cell count loss. 94,000 compounds, 0.41% hits. AID 845, 2007;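 active = cell count reduction more than 3 SD above the screen-wide mean, cut at about 70% in these data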;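 also: normalized per plate to untreated control cells as the no-loss baseline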
# PTK2B oligo ant: antagonists of Pyk2 self-association, primary screen, Q293 cells, FERM NanoBiT luminescence, HTS. 99,000 compounds, 0.83% hits. Protein-tyrosine kinase 2-beta (Homo sapiens), Q14289. active compounds read low. z-score (the deposit names both 25 µM and 10 µM);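 active = Z-score of -3 or lower, scaled per plate to the spread of control and sample wells; inactive = z-score above -3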;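 also: negative z-score means lost luminescence so less FERM oligomerization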
# The depositor's hits bear a star; nt = no result shown. A selection: hits, their analogues and other compounds. The true share with any hit is near 2.2%.
SMILES,PLK1 kinase inh,IL1B NFkB inh,PLK1 PBD inh,NFkB transloc pot,IL1B cytotox,PTK2B oligo ant
CCCNC(=O)Cn1cnc2sc(C(=O)N3CCN(CCC)CC3)c(C)c2c1=O,nt,nt,nt,nt,nt,0
COc1ccc(N2CCN(C(=O)CSc3nnc4c(C)cc5cc(C)ccc5n34)CC2)cc1,-1,24,-27,-24,92*,-0.89
CC(=O)Oc1ccc2c(c1)cc(C)n2C,-8,7,-12,-7,-33,0.54
C=CCNc1nc(N)c(C(=O)Nc2cc(C)on2)s1,5,10,7,-10,77*,0.12
CCn1cc(C(=O)OCc2ccc(F)cc2)c(=O)c2ccc(C)nc21,1,6,-2,-6,86*,-0.28
CCOC(=O)c1c(C)n(C)c2ccc(OC)c(NC(=O)CN3CCN(C4CCCCC4)CC3)c12,2,25,-15,-25,87*,-0.32
C=CCC(NCc1ccco1)c1ccc(OC)cc1OC (configuration not stated),-9,58*,23,-58,-2,nt
Clc1ccc(Cc2nn3c(Cn4nnc5ccccc54)nnc3s2)cc1,6,8,-4,-8,5,0.15
COc1cccc(CNCCNC(=O)c2ccco2)c1OC,-9,-42,-17,42*,-26,0.24
Clc1ccccc1-c1nc(-c2cccnc2)no1,-10,1,14,-1,-18,-0.66
O=C(NC1CC1)c1cccc(Nc2ccc(-c3ccc4c(c3)OCCO4)nn2)c1,1,4,-8,-4,-1,-3.4*
Cc1ccc(SCC(=O)Nc2cccc(-c3nnc(-c4ccco4)o3)c2)cc1,3,-1,-31,1,7,1.2
Cc1cccc(NC(=O)C2(c3ccccc3)CC2(Cl)Cl)c1 (configuration not stated),-12,-12,13,12,-14,-2
Cn1c(Cc2ccccc2)nnc1SCC(=O)c1cccs1,-5,-9,-11,9,-98,0.23
CC1(C)CC(=O)c2c(O)c(-c3ccccc3)c(=O)n(-c3ccccc3)c2C1,nt,nt,nt,nt,nt,-1.4
Cc1n[nH]c(C)c1CCc1nc2c3ccccc3nc(SCC(=O)Nc3ccccc3F)n2n1,-5,9,8,-9,86*,-1.2
CCOc1ccc2nc(NC(=O)CSc3nc4c(c(=O)n(C)c(=O)n4C)n3C(C)C)sc2c1,nt,nt,nt,nt,nt,-1.5
Cc1ccccc1Cn1nc(C)c(NC(=O)c2cc3n(n2)C(C(F)F)CC(C(F)F)N3)c1C (configuration not stated),-2,96*,-26,-96,78*,0.75
O=C(NC1CCCC1)C(c1ccccc1)N(C(=O)c1ccno1)c1cccnc1 (configuration not stated),-9,-31,-9,31,-8,-0.61
O=S(=O)(Cc1cc(Sc2ccc(Cl)cc2)nc(-c2ccccc2)n1)c1ccccc1,-9,-18,-20,18,11,0.02
Cc1ccc(S(=O)(=O)N(c2nc(NC(C)C)nc(NC(C)C)n2)n2cnnc2)cc1,nt,nt,nt,nt,nt,0.66
Cc1ccc2c(C)ccc(O)c2n1,-12,1,-28,-1,76*,0.57
Cc1cccnc1Nc1nc(-c2ccc(O)cc2O)cs1,10,-11,15,11,-29,0.49
Cn1c(C(=O)NCc2cccs2)cc2c(=O)n(C)c3ccccc3c21,-22,-3,-18,3,-14,nt
CCOC(=O)C1=C(c2ccccc2)NC(SCC(=O)Nc2ccc(C)cc2)=C(C#N)C1c1ccco1 (configuration not stated),-11,8,0,-8,-12,-4.3*
SMILES,PLK1 kinase inh,IL1B NFkB inh,PLK1 PBD inh,NFkB transloc pot,IL1B cytotox,PTK2B oligo ant
COc1cccc(-c2cc(C(=O)N3CC4(C)CC3CC(C)(C)C4)no2)c1 (configuration not stated),-12,2,-5,-2,-17,-1.4
COc1ccccc1NS(=O)(=O)c1cc(NC(=O)CNC(=O)c2ccc(C)s2)ccc1Cl,nt,nt,nt,nt,nt,-0.39
O=C(Nc1ccccc1F)c1ccc(-n2cncn2)nc1,-8,-10,-1,10,-89,0.26
CCOC(=O)C1=C(c2ccccc2)NC(SC)=C(C#N)C1c1ccco1 (configuration not stated),-11,-4,-31,4,13,-2.5
CCOc1ccc(NC(=O)c2cccc(OC(=S)N3CCC(C)CC3)c2)cc1,-9,-5,-7,5,-11,0.1
Cc1cc(S(=O)(=O)Nc2ccc(F)cc2)c(C)s1,-12,12,-4,-12,89*,-0.81
CCOC(=O)c1ccc2c(c1)nc(COc1ccc(OC)cc1)n2CC,-8,-9,15,9,8,-0.5
O=C(O)c1ccc(-n2nnnc2SCc2ccccc2F)cc1,59*,nt,29,nt,nt,nt
COc1cc(-c2c(C#N)c(N)nc(SCc3ccncc3)c2C#N)cc(OC)c1OC,2,-4,-12,4,-21,-4.1*
O=C(O)C1C(C(=O)Nc2ccc(Cl)cc2)C2C=CC1C21CC1 (configuration not stated),-2,-10,-7,10,76*,1.3
Cc1nn(C)c(C)c1S(=O)(=O)N(CC(=O)N1CCc2ccccc2C1)c1ccc(C(C)C)cc1,-3,1,20,-1,-3,nt
COc1cccc(N(C(=O)Cn2nnc(-c3cccs3)n2)C(C(=O)NC(C)C)c2ccc(C)o2)c1 (configuration not stated),-9,-5,18,5,-3,-3.5*
COc1ccc2c(c1)C1(Nc3ccccc3-c3nc4ccccc4n31)C(=O)N2 (configuration not stated),-1,16,34,-16,71*,-2.1
CCn1c(C)nc2cc(-c3nnc(-c4c(-c5ccccc5)noc4C)o3)ccc21,-2,-32,-8,32,-20,-3.1*
CCOC(=O)c1cc2c(=O)n3ccccc3nc2n(CCOC)c1=NC(=O)c1ccncc1,-8,-6,-10,6,10,0.39
O=C(O)C(Cc1ccccc1)N1Cc2ccccc2C1=O (configuration not stated),2,-40,-30,40*,5,0.24
CC[N+]1(CC)CC2=Cc3c(ccc4ccccc34)CC2C1 (configuration not stated),-9,6,-33,-6,-1,0.78
COc1ccc(C2C3=C(CC(C)(C)CC3=O)Oc3ncn(Cc4ccccc4)c(=N)c32)cc1 (configuration not stated),-3,-4,28,4,-17,-3.7*
CC(NC(=O)NC(N)=O)(C(F)(F)F)C(F)(F)F,-3,-41,-11,41*,-25,-0.47
O=C(CSc1nnc(-c2ccccc2)o1)OCc1ccccc1,-5,-69,5,69*,-1,2

# Screening data (PubChem BioAssay)
